The nature of assay [1]: qHTS assay to test for compound auto fluorescence at 535 nm (green) in HEK293 cells (AID 720680).
Assay [2] in a line: qHTS assay to test for compound auto fluorescence at 460 nm (blue) in HEK293 cell free culture (AID 720681). In short, it runs like this: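 Test compounds were pinned into cell-free culture medium (DMEM with 10% FBS) and fluorescence was read directly at Ex/Em 405/460 nm. Signals were expressed as fluorescence equivalents of triamterene, with DMSO vehicle as control.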
A short description of assay [3]: qHTS assay to test for compound auto fluorescence at 535 nm (green) in HEK293 cell free culture (AID 720682). In short, it runs like this:
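No cells present: wells hold DMEM supplemented with 10% FBS, into which compound or vehicle is pinned. Green emission is then recorded (485 nm excitation, 535 nm emission) and scaled to fluorescein.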
For orientation: Quantitative high-throughput screening tests each substance at several concentrations.

Assay [4] can be described thus: qHTS assay to test for compound auto fluorescence at 590 nm (red) in HEK293 cell free culture (AID 720683). The procedure, abridged:
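Tox21 10K library compounds were pinned into cell-free DMEM with 10% FBS and fluorescence was read at excitation 540 nm. Activity is expressed as Rose Bengal sodium equivalency.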

Assay [5] is described as follows: qHTS assay to test for compound auto fluorescence at 590 nm (red) in HepG2 cell free culture (AID 720684). In short, it runs like this:
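Readout: intrinsic compound fluorescence at 590 nm emission after 540 nm excitation, scaled to Rose Bengal sodium. Matrix was cell-free MEM with 10% FBS; DMSO vehicle wells served as control.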

Assay [6] in a line: qHTS assay to test for compound auto fluorescence at 460 nm (blue) in HepG2 cell free culture (AID 720685). In short, it runs like this:
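Cell-free plates of MEM plus 10% FBS received 23 nL compound or DMSO vehicle; blue-channel (405/460 nm) intensity scored against triamterene as reference fluorophore.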

Assay [7] can be described thus: qHTS assay to test for compound auto fluorescence at 535 nm (green) in HepG2 cell free culture (AID 720686).
The nature of assay [8]: qHTS assay to test for compound auto fluorescence at 460 nm (blue) in HepG2 cells (AID 720687). The procedure, abridged: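 Cells (2,000/well in MEM with 10% FBS) attached overnight at 37 C, then were exposed to compound or DMSO for 1 hr at 37 C, 5% CO2. Fluorescence read at Ex/Em 405/460 nm, expressed as triamterene-equivalent signal.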
Assay [9] has as its target Glucocorticoid receptor (Homo sapiens) (UniProt P04150). Briefly: qHTS assay to identify small molecule agonists of the glucocorticoid receptor (GR) signaling pathway (AID 720691; active = well fitted activation curve with a large enough effect in the signal ratio in the repeat runs, not every such curve was filed as active; the % refers to the signal ratio). The following applies: GR-bla HeLa, beta-lactamase reporter ratio, 18 h; activation: at 62.4 µM (top of the series) unless noted. The procedure, abridged:
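Steps: seed GR-bla HeLa cells, incubate 4 h at 37 C/5% CO2; pin-transfer DMSO-dissolved compounds; incubate 18 h at 37 C; add LiveBLAzer B/G FRET substrate; after 2 h at room temperature, measure fluorescence.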

For assay [10] the target is unchanged. The experiment in a line: qHTS assay to identify small molecule antagonists of the glucocorticoid receptor (GR) signaling pathway (AID 720692; active = well fitted inhibition curve with a large enough effect in the signal ratio in the repeat runs, not every such curve was filed as active; the % refers to the signal ratio; also: potency is read from the fitted curve at half-maximal effect). In short, it runs like this: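 Antagonism was scored as loss of dexamethasone-driven (5 nM final) reporter signal in HeLa cells bearing a glucocorticoid response element–beta-lactamase construct, after 18 h compound exposure at 37 C and 2 h FRET substrate loading.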

A short description of assay [11]: qHTS assay to identify small molecule antagonists of the glucocorticoid receptor (GR) signaling pathway - cell viability counter screen (AID 720693). Also: nearly all actives have a fitted effect of over 55% in size.
Assay [12] is described as follows: qHTS assay for identifying genotoxic compounds that show differential cytotoxicity against isogenic chicken DT40 cell lines with known DNA damage response pathways - Rev3 mutant cell line (AID 743014). Also: nearly all actives have a fitted effect of over 55% in size. Also: potency is read from the fitted curve at half-maximal effect.
Assay [13] is described as follows: qHTS assay to identify small molecule antagonists of the androgen receptor (AR) signaling pathway - cell viability counter screen (AID 743033; also: nearly all actives have a fitted effect of over 45% in size).
The nature of assay [14]: qHTS assay to identify small molecule antagonists of the androgen receptor (AR) signaling pathway using the MDA cell line - cell viability counter screen (AID 743041; also: nearly all actives have a fitted effect of over 45% in size). In short, it runs like this:
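qHTS viability read-out; MDA-kb2 AR-luc; R1881-stimulated; 16 h exposure at 37C, 0% CO2; CellTiter-Fluor, 30 min; fluorescence intensity.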

Assay [15] is described as follows: qHTS assay for identifying genotoxic compounds that show differential cytotoxicity against isogenic chicken DT40 cell lines with known DNA damage response pathways - wild type cell line (AID 743012). Also: nearly all actives have a fitted effect of over 60% in size. Also: potency is read from the fitted curve at half-maximal effect. In short, it runs like this:
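Cytotoxicity in repair-proficient parental chicken DT40 cells serves as the comparator for Rad54/Ku70- and Rev3-deficient lines. Cells were exposed to compounds for 40 h at 37 C/5% CO2, and ATP-based luminescence (CellTiter-Glo) measured viability.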

Assay [16] in a line: qHTS assay for identifying genotoxic compounds that show differential cytotoxicity against isogenic chicken DT40 cell lines with known DNA damage response pathways - Rad54/Ku70 mutant cell line (AID 743015). Also: nearly all actives have a fitted effect of over 60% in size.
Assay [17] deals with Androgen receptor (Homo sapiens) (UniProt P10275). The experiment in a line: qHTS assay to identify small molecule antagonists of the androgen receptor (AR) signaling pathway (AID 743035; active = well fitted inhibition curve with a large enough effect in the signal ratio in the repeat runs, not every such curve was filed as active; the % refers to the signal ratio). The procedure, abridged:
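Steps: seed AR-UAS-bla GripTite HEK293 cells, incubate 4 h at 37C; pin in test compound, then add agonist R1881; incubate 16 h at 37C; add LiveBLAzer B/G FRET substrate, 2 h at room temperature; read fluorescence.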

For assay [18] the target is unchanged. The experiment in a line: qHTS assay to identify small molecule agonists of the androgen receptor (AR) signaling pathway (AID 743036; active = well fitted activation curve with a large enough effect in the signal ratio in the repeat runs, with a control signal flat, not every such curve was filed as active; the % refers to the signal ratio). In short, it runs like this: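 Quantitative HTS of the Tox21 10K library in HEK293 cells bearing a stably integrated UAS-controlled beta-lactamase reporter. Compound exposure lasted 16 h at 37C. Reporter activity was detected by FRET substrate fluorescence after 2 h at room temperature.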

Assay [19] has the same target. The experiment in a line: qHTS assay to identify small molecule agonists of the androgen receptor (AR) signaling pathway using the MDA cell line (AID 743040; also: nearly all actives have a fitted effect of over 20% in size). The procedure, abridged: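 Agonist activity is measured as luciferase luminescence in human MDA-kb2 cells whose MMTV reporter responds to both AR and GR. Compounds in DMSO incubate 16 h at 37C, 0% CO2, and ONE-Glo is read after 30 min.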

The target is the same in assay [20]. Briefly: qHTS assay to identify small molecule antagonists of the androgen receptor (AR) signaling pathway using the MDA cell line (AID 743042; also: nearly all actives have a fitted effect of over 55% in size). In short, it runs like this:
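MDA-kb2 cells (human breast carcinoma, stably carrying an MMTV-luciferase reporter responsive to AR and GR) were plated at 3,000 cells/well and preincubated 5 hr at 37C, then given compound plus R1881 agonist for 16 h. ONE-Glo luminescence was read.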

The structures appear in SMILES notation. Where “and” joins values, the source holds several entries; their conditions need not be identical. Identical values can stand only once. Records with an inconclusive call do not appear. More than one record can exist for a structure, and the calls need not agree. Calls of active or inactive are those of the source. Unless noted, calls follow the shape of the dose curve; as a rule, active = well fitted curve in the direction sought with a large enough effect in the repeat runs; inconclusive = weak or mixed curves; inactive = no such curve, though single readings can be large; an effect the other way counts as inactive or inconclusive.

Sequence of Androgen receptor (Homo sapiens) (P10275 whole entry, looked up): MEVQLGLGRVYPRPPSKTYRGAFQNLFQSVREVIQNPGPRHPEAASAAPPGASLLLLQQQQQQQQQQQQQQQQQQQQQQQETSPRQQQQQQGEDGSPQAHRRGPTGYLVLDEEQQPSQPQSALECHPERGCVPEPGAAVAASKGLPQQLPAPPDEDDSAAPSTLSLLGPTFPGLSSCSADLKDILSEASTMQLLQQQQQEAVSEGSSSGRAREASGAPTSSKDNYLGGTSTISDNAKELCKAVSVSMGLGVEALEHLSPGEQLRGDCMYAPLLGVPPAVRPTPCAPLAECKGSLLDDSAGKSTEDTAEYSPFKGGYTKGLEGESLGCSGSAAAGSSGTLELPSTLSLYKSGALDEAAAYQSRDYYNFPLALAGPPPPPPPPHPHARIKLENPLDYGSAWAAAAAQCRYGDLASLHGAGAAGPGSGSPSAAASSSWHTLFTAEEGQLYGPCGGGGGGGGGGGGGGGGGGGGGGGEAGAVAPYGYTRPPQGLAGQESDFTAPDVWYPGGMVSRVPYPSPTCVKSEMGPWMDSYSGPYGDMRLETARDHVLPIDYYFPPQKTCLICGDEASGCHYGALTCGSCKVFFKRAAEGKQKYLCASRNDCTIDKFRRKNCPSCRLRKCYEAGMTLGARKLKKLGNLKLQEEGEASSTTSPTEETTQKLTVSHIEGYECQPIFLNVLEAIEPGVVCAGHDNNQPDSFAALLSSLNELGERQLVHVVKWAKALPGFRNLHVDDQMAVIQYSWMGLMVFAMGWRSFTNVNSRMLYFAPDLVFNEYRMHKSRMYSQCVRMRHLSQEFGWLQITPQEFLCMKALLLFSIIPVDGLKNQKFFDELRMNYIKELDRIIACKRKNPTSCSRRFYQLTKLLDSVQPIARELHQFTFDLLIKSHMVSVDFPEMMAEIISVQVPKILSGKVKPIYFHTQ
Sequence of Glucocorticoid receptor (Homo sapiens) (P04150 whole entry, looked up): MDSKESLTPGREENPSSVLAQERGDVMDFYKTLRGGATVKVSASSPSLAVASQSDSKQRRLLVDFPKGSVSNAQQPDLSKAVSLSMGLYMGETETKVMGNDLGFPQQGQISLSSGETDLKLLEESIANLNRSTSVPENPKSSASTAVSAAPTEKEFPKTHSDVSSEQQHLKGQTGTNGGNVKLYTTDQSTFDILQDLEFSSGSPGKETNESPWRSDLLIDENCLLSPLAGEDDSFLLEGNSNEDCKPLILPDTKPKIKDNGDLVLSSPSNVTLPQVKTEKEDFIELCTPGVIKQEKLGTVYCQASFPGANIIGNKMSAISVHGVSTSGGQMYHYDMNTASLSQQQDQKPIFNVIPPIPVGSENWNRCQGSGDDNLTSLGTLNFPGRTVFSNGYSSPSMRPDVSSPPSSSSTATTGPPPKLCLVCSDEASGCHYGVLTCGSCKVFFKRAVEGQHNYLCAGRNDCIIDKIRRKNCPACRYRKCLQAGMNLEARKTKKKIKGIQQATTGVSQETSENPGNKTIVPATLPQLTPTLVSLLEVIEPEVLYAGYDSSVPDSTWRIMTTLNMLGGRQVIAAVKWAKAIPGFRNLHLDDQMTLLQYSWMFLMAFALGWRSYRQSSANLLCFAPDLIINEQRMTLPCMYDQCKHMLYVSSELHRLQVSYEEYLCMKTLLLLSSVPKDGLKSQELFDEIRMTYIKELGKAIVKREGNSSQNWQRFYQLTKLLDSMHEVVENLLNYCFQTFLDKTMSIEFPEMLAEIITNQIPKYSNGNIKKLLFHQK

On to `CC(=O)[C@@]1(O)CC[C@H]2[C@@H]3CCC4=CC(=O)CC[C@]4(C)[C@H]3CC[C@@]21C`, for which the call in assay [1], in assay [3], in assay [4], in [5], in assay [7] and in assay [8] was inactive. Further, the Potency result in [2], in assay [6], in assay [9], in assay [11], in assay [13] and in [14] was “inactive” each time. Also, the Potency in assay [10] is 1.07 µM (active) and 275 nM (active); in assay [12] it was “inactive and 17.2 µM (active)”.

`CCCCC(CC)COC(=O)/C=C\C(=O)OCC(CC)CCCC` (stereo not given): the outcome in assay [1], in assay [3], in assay [4], in assay [5], in [7] and in [8] was inactive. Further, the molecule was classed as inactive in assay [17], in assay [18], in assay [19] and in assay [20]. Moreover, the Potency entry in assay [2], in assay [6], in assay [9], in assay [11], in assay [15] and in assay [12] was “inactive” in each case. The Potency entry in assay [16], in assay [13] and in assay [14] was “inactive” throughout.

For `CC(=O)Nc1ccc(C(=O)O)cc1`, the molecule was called inactive in [1], in assay [3], in [4], in [5], in [7] and in assay [8]. Besides, the Potency entry in assay [2], in assay [6], in assay [9], in [10], in assay [15] and in assay [12] was “inactive” in each case. For the same molecule, the Potency result in [16], in assay [13] and in assay [14] was “inactive” throughout.

Regarding `C=C(C)C(=O)OCCCCCC`, the call in [1], in assay [3], in assay [4], in assay [5], in assay [7] and in [8] was inactive. Moreover, the Potency result in assay [2], in [6], in assay [9], in [10], in [11] and in assay [15] was “inactive” in each case. Moreover, the Potency entry in assay [12], in assay [16], in assay [13] and in assay [14] was “inactive” throughout.

`CC(C)(C)C1CCC(O)CC1` (stereo not given): the molecule was classed as inactive in [1], in assay [3], in [4], in assay [5], in assay [7] and in [8]. In addition, the Potency result in assay [2], in assay [6], in assay [9], in assay [10], in assay [15] and in assay [12] was “inactive” each time. The Potency entry in assay [13] and in assay [14] was “inactive” each time.

As to `CS(=O)(=O)c1ccc([C@@H](O)[C@@H](CO)NC(=O)C(Cl)Cl)cc1`, the molecule was classed as inactive in assay [1], in assay [3], in assay [4], in assay [5], in [7] and in assay [8]. Also, the Potency entry in assay [2], in assay [6], in assay [9], in [10], in [11] and in assay [13] was “inactive” in each case. The Potency entry in [14] is “inactive”. Also, the Potency in assay [15] was 4.52 µM (active) and 4.92 µM (active); in [12], 7.17 µM (active) and 4.38 µM (active).

Take `Nc1cc(-c2ccncc2)c[nH]c1=O`: the call in assay [1], in [3], in assay [4], in assay [5], in [7] and in [8] was inactive. Also, the outcome in [17], in [18], in assay [19] and in assay [20] was inactive. The Potency entry in [2], in [6], in assay [9], in assay [11], in [15] and in assay [12] was “inactive” in each case. For the same molecule, the Potency result in assay [16], in assay [13] and in assay [14] was “inactive” each time.

As to `NC(=O)NNc1ccccc1`, the molecule was called inactive in [1], in assay [3], in [4], in assay [5], in assay [7] and in assay [8]. The Potency entry in assay [2], in assay [6], in assay [9], in [10], in assay [11] and in assay [13] was “inactive” in each case. For the same molecule, the Potency result in assay [14] was “inactive”.
